Experimental findings from PubChem BioAssay (NCATS) are described below.

Molecules are shown by their SMILES. Results filed as inconclusive are left out. Activity calls are given as the source filed them. The call rests on the fitted dose curve; in most records, active means well fitted cell-killing curve with a large enough effect; inconclusive means small, poorly fitted or top-dose-only effect, or effect the other way; inactive means no such curve, though single readings can be large or run the other way.
Potency means the concentration at half of the fitted maximal effect.

The nature of this test: Quantitative highthroughput screen to assess conditional lethalithy of SEM cells grown in RPMI1640 with unreated serum (RPMI+s) (AID 1963883). Further: nearly all actives have a fitted effect of over 35% in size. The following applies: SEM B-ALL cells, CellTiter-Glo viability, 48 h; series mostly up to 45.8 µM. The essentials: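 Each medium arm—HPLM with 10% dialyzed FBS, or RPMI1640 with 5 mM glucose and 10% untreated or dialyzed FBS—was screened against an 11-point, 3-fold compound titration for 48 h at 37 °C, with CellTiter-Glo luminescence as endpoint.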
For the compound `NCCCC(O)(P(=O)(O)O)P(=O)(O)O`, the Potency was 2.96 µM (active).

In the case of `COc1cc2nc(N3CCN(C(=O)c4ccco4)CC3)nc(N)c2cc1OC`, the Potency is 10.5 µM (active). For `Cn1cc(C2=C(c3c4n(c5ccccc35)CCC(CN)C4)C(=O)NC2=O)c2ccccc21` (centres undefined), the Potency was 10.5 µM (active). Take `S=C(NCc1ccc2c(c1)OCO2)N1CCN(c2ncnc3c2oc2ccccc23)CC1`: the Potency was 42.9 µM (active).

For the compound `CC(C)(C)NC(=O)Nc1cccc(Nc2ncc(F)c(NC(C)(C)CO)n2)c1`, the Potency was 7.43 µM (active). With `CNC(=O)c1cc(Oc2ccc(NC(=O)Nc3ccc(Cl)c(C(F)(F)F)c3)c(F)c2)ccn1`, the Potency is 0.372 µM (active). Then `CCC(C(=O)O)C1CCC(C)C(C(C)C(O)C(C)C(=O)C(CC)C2OC3(C=CC(O)[C@@]4(CC[C@](C)(C5CC[C@@](O)(CC)C(C)O5)O4)O3)C(C)CC2C)O1` (some centres undefined), with 1.66 µM (active).

Regarding `CC1(C)CCC(CN2CCN(c3ccc(C(=O)NS(=O)(=O)c4ccc(NCC5CCOCC5)c([N+](=O)[O-])c4)c(Oc4cnc5[nH]ccc5c4)c3)CC2)=C(c2ccc(Cl)cc2)C1`, the Potency was 0.0526 µM (active). For `NC1(c2ccc(-c3nc4ccn5c(=O)[nH]nc5c4cc3-c3ccccc3)cc2)CCC1` the value was 2.09 µM (active). Then `Cc1cccc(Nc2nc(N[C@@H]3CCCC[C@H]3N)ncc2C(N)=O)c1`, with 4.18 µM (active). For `N#CCNC(=O)c1ccc(-c2ccnc(Nc3ccc(N4CCOCC4)cc3)n2)cc1` the value was 10.5 µM (active); for `O=C(CN1C(=O)C2(CCCC2)NC[C@H]1c1cc(F)cc(F)c1)Nc1ccc2c(c1)C[C@@]1(C2)C(=O)Nc2ncccc21`, “inactive”.

On to `Cc1ccc2nc(NCCN)c3ncc(C)n3c2c1`, for which the Potency was 23.5 µM (active). As for `O=C(O)C1=CC(O)C(O)[C@H](O)C1` (some centres undefined), the Potency result is “inactive”.

As for `Cn1c(Nc2ccc(C(F)(F)F)cc2)nc2cc(Oc3ccnc(-c4ncc(C(F)(F)F)[nH]4)c3)ccc21`, the Potency was 4.69 µM (active).

As to `COc1cc(OC2CCN(C)CC2)ccc1Nc1ncc2c(n1)n(C1CCCC1)c(=O)n2C`, the Potency is 11.8 µM (active). Turning to `c1nc2nc(Nc3ccc(N4CCOCC4)cc3)nc(NC3CCCCC3)c2[nH]1`, the Potency is 2.35 µM (active). Take `COc1cc2c(N3CCN(C(=O)Nc4ccc(OC(C)C)cc4)CC3)ncnc2cc1OCCCN1CCCCC1`: the Potency is 0.469 µM (active).

As to `CS(=O)(=O)c1cccc(CNc2nc(Nc3ccc4c(c3)CCC(=O)N4)ncc2C(F)(F)F)c1`, the Potency was 5.26 µM (active).

As to `C1CCC(C(CC2CCCCN2)C2CCCCC2)CC1` (centres undefined), the Potency is 11.8 µM (active). As for `O=C(Nc1nnc(-c2ccco2)o1)c1cc(-c2ccccc2)nc2ccccc12`, the Potency is 4.69 µM (active).

On to `COc1ccc(-c2cc3c(C)nc(N)nc3n(C3CCC(OCCO)CC3)c2=O)cn1` (centres undefined), for which the Potency is 0.469 µM (active). As to `Nc1nc(Nc2ccc(S(N)(=O)=O)cc2)nn1C(=O)c1c(F)cccc1F`, the Potency was 10.5 µM (active). For `CNC(=O)c1c(F)cccc1Nc1nc(Nc2cc3c(cc2OC)CCN3C(=O)CN(C)C)nc2[nH]ccc12` the value was 0.469 µM (active); for `COc1cc2ncnc(Nc3cccc(Cl)c3)c2cc1OC`, 0.166 µM (active); for `CN(C)c1ccc2cc(C(=O)N[C@@H](CCCN=C(N)CCl)C(=O)NCc3ccccc3)ccc2c1`, 26.4 µM (active).

Regarding `O=C(Nc1cccnc1)N1CCC(Cc2cccc(Oc3ccc(C(F)(F)F)cn3)c2)CC1`, the Potency was 2.96 µM (active). In the case of `Cc1nc(N)sc1-c1ccnc(Nc2ccc(N3CCOCC3)cc2)n1`, the Potency was 2.35 µM (active). Then `CNCCCC12CCC(c3ccccc31)c1ccccc12`, with “inactive”.
